CHX counter: counter-screen for Shiga toxin inhibitors: cycloheximide protein synthesis inhibition; AID 2314; cell reporter, cycloheximide protein synthesis inhibition counterscreen; 12% of 300,000 active; max response, %; in the data active means max response mostly above about 13%, no sharp cut-off; inactive means mostly below about 14%; further: read at 38.3 µM for the half of the compounds with a filed dose; 0% is about no effect
Pf growth 48h: P. falciparum growth inhibition at 48 hours (one generation); P. falciparum luciferase growth in erythrocytes, 48 h; Potency, µM (top dose mostly 28.7 µM), inactives show top-dose activity change, negative = inhibition, usual class: inhibitors; 5.9% of 310,000 active; further: potency means the concentration at half of the fitted maximal effect; on the % scale 0 is the no-effect control and ±100 the full control effect
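Parasite viability was followed by luminescence of a genomically integrated firefly luciferase. Cultures held 0.1% parasitemia at 2% hematocrit (final), incubated under 5% CO2 at 37 C.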
SARS PLP yeast: inhibitors of SARS-CoV papain-like protease in yeast; AID 485353; 0.19% of 330,000 active; S. cerevisiae expressing SARS-CoV PLpro, growth rescue; Potency, µM (titrated, usually from 32.9 µM), inactives show at the top dose activity, positive = growth rescue, hits mostly activators; calls by dose curve; further: potency means the concentration at half of the fitted maximal effect; 0% is about no effect; nearly all actives have a fitted effect of over 55% in size
Shiga toxin inh: blocks Shiga toxin action in Vero cells | AID 2315 | inhibition, % at 38.7 µM | Vero cells, Shiga toxin protein synthesis inhibition reporter | 9.2% of 290,000 active; in the data active means inhibition mostly above about 28%, no sharp cut-off; inactive means mostly below about 43%; further: 0% is about no effect
Pf growth 96h: P. falciparum growth inhibition at 96 hours; 6.9% of 320,000 active; Potency, µM (titrated, usually from 28.7 µM), inactives show top-dose activity change, negative = inhibition, actives largely listed as inhibitors; P. falciparum luciferase reporter growth, 96 h; further: potency means the concentration at half of the fitted maximal effect; on the % scale 0 is the no-effect control and ±100 the full control effect
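Cell-based qHTS: luciferase-tagged P. falciparum in erythrocytes (2% hematocrit, 0.05% parasitemia final) incubated with compounds for 96 hours, 37 C, 5% CO2; luciferase detection reagent then added and luminescence measured.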
NS1 inh: blocks influenza NS1 protein function; AID 2326; 0.4% of 270,000 active; Potency, µM (doses to about 46.1 µM), for inactives: top-dose activity, positive = more growth; calls by dose curve; further: potency means the concentration at half of the fitted maximal effect; actives are rising curves; nearly all actives have a fitted effect of over 50% in size
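Growth recovery, yeast-based: influenza A NS1 expressed in S. cerevisiae causes slow growth, and suppressors are detected by OD600. The parent strain without NS1 is used as positive control.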
* marks the source's active call; other numbers are inactive results; ? = inconclusive; · = not tested or not shown; + = active, no number. Hits are enriched below; roughly 21% of the tested compounds scored in any of these assays. Unless noted, the call rests on the fitted dose curve; in most records, active means well fitted inhibition curve with a large enough effect; inconclusive means small, poorly fitted or top-dose-only effect, or another doubt; inactive means no such curve, though single readings can be large or run the other way.

SMILES	CHX counter	Pf growth 48h	SARS PLP yeast	Shiga toxin inh	Pf growth 96h	NS1 inh
CCC(C)Nc1ncnc2c1cnn2Cc1ccc(Cl)cc1 (stereo not given)	6.1	·	-12.4%	-26.3	?	0.7%
Cc1ccc(N=Cc2nc(-c3ccco3)oc2O)cc1	29.4*	11.2%	-2.9%	100.6*	4.0%	-8.5%
CN(C)S(=O)(=O)N1CCC(Oc2ccc(C(=O)NCCc3cscn3)cc2)CC1	-2.3	10.4%	4.6%	-5.3	?	-0.3%
C=C(C)CSc1nc2c(cc1C#N)CCC2	-1.3	-2.8%	-0.6%	5.1	14.7µM*	-65.6%
Cc1[nH]c(N=Nc2ccccc2)nc1N=Nc1ccccc1	13.8	3.7µM*	-6.6%	70.8*	9.28µM*	-55.9%
c1ccc(-c2nnc3sc(-c4csc5c4CCCC5)nn23)cc1	13.0*	10.4µM*	-22.0%	-34.8	22.6%	-30.6%
COc1ccc(S(=O)(=O)N2CCCCC2)cc1NC(=O)Cc1cccs1	·	11.7µM*	0.1%	·	?	·
COc1cccc(NC(=O)COC(=O)c2ccccc2C(=O)N(C)c2ccccc2)c1	·	?	-1.9%	·	-29.0%	·
O=C(c1cc(COc2c(F)cccc2F)on1)N1CCCCCC1	61.2*	68.0%	?	81.1*	91.6%	-9.5%
COc1ccc(N(CC(=O)N2CCCCCC2)S(=O)(=O)c2ccccc2[N+](=O)[O-])c(OC)c1	-1.5	11.7µM*	0.4%	-8.8	-28.1%	5.2%
CCC(C)N1CCC(Oc2ccc(C(=O)NCc3ccccn3)cc2)CC1 (stereo not given)	2.4	-9.5%	8.6%	-11.4	10.4µM*	15.6%
Cc1cc(N2C(=O)C(O)=C(C(=O)c3cc4ccccc4o3)C2c2ccc(Cl)cc2)no1 (stereo not given)	2.4	?	0.7%	-4.2	?	2.0%
O=C1CN(C(=O)CSc2nc3ccccc3c(=O)n2Cc2ccc(F)cc2)c2ccccc2N1	-4.7	11.7µM*	13.6%	-12.4	2.62µM*	?
Cc1ccc2c(c1)C(=O)CC1(CCCCCC1)O2	1.3	53.9%	-0.7%	2.8	80.3%	2.9%
Cc1ccc(S(=O)(=O)/N=C(/NC(=S)Nc2cccc(C)c2)c2ccccc2)cc1	53.8*	·	29.2%	76.9*	59.0%	9.7%
COc1ccccc1-c1nn2c(-c3ccco3)nnc2s1	67.7*	·	-8.6%	112.5*	?	-57.6%
COC(=O)c1ccc(CN(C(=O)N2CCN(C)CC2)S(=O)(=O)c2ccc(C)cc2)cc1	·	36.2%	0.4%	·	40.5%	·
CC(C)[C@H](NC(=O)OCc1ccccc1)C(=O)OCC(=O)N1CCN(c2ccccc2)CC1	·	0.9%	3.6%	·	?	·
Cc1onc(-c2ccccc2)c1C(=O)NNC(=O)c1ccccc1Br	·	2.8%	2.5%	·	-20.4%	·
CCCCOC(=O)n1c(SCC(=O)N(CC)CC)nc2ccccc21	-0.2	-21.8%	-0.1%	-7.1	2.62µM*	-66.8%
CC(C)(C)C1(C)OC(=O)C(=Cc2ccc(OCC(=O)Nc3ccccc3)cc2)C(=O)O1 (stereo not given)	17.6*	-4.3%	10.1%	58.8*	0.9%	-14.2%
Clc1ccc(C2[C@H]3CN(Cc4cccnc4)[C@H](c4ccccc4)C34CC2(c2ccccc2)C4)cn1 (stereo not given in full)	-4.4	10.4µM*	-12.7%	-5.5	8.28µM*	3.7%
CCOC(=O)C1CCCN(c2ccc(NC(=O)c3snc4c(=O)[nH]c(C)nc34)cc2)C1 (stereo not given)	6.2	?	0.6%	-9.4	0.928µM*	17.0%
COC(=O)c1ccc2c(c1)SC1=C(CCCC1=O)N2	21.0*	?	10.6%	+	?	3.7%
C/C(=N\NC(=O)c1c[nH]c2ccccc12)c1ccccn1	31.9*	?	-2.1%	146.9*	?	·
SMILES	CHX counter	Pf growth 48h	SARS PLP yeast	Shiga toxin inh	Pf growth 96h	NS1 inh
N/C(=N\OC(=O)Cc1cccs1)c1ccc(Br)cc1	50.0*	67.3%	-34.1%	81.2*	76.2%	-5.9%
O=C(NCCSCc1ccco1)Nc1cccc(Cl)c1	37.0*	?	-12.4%	39.6*	?	-55.7%
O=C(N/N=C/c1ccc(OCc2ccc(F)cc2)cc1)c1ccccc1	-5.9	1.17µM*	-8.0%	-9.4	-4.7%	·
Cc1nc2c(c(C)nn2-c2ccccc2)c(C)c1CCC(=O)Nc1ccc(CN2CCCC2)cc1	0.7	?	-0.8%	-6.8	2.08µM*	6.3%
CN(C)/N=C/C=C1\CCC/C(=C\c2ccc(F)c(F)c2)C1=O	86.6*	?	-2.3%	+	?	-40.4%
Cc1ccccc1OCC(=O)O/N=C(\N)Cc1cccs1	0.7	?	6.1%	-11.5	?	?

Screening results as filed in PubChem BioAssay.
